Screening results as filed in PubChem.
Most compounds without a hit are left out; they make up all but 3.3% or so of the library.
PfG6PD inh: PfG6PD (Plasmodium falciparum) enzyme inhibition. inhibition, % at 20 µM. AID 504690. PfGluPho enzyme, NADPH resazurin-diaphorase fluorescence. 350,000 tested, 0.78% active;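 active = inhibition reaching at least a set limit at 20 µM in the primary screen, cut at about 59% in these data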
PRMT1 FP inh: PRMT1 (human) inhibition, primary screen; recombinant PRMT1, activity-based probe fluorescence polarization; 370,000 tested, 1.3% active; AID 652257; inhibition, % at 2.79 µM; Q99873;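 active = inhibition above about 21% made by adding two undisclosed values, limit read from the data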
UHRF1 binding: human UHRF1 methylated DNA binding inhibitors; 370,000 tested, 0.75% active; inhibition, % at 4.4 µM; Q96T88; UHRF1 binding to methylated oligo, TR-FRET; in the data active = inhibition above about 21%;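 note: UHRF1 SRA domain binding a hemimethylated CpG hairpin DNA probe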
Target sequence (Q96T88 whole entry, looked up, the tested form may be a part): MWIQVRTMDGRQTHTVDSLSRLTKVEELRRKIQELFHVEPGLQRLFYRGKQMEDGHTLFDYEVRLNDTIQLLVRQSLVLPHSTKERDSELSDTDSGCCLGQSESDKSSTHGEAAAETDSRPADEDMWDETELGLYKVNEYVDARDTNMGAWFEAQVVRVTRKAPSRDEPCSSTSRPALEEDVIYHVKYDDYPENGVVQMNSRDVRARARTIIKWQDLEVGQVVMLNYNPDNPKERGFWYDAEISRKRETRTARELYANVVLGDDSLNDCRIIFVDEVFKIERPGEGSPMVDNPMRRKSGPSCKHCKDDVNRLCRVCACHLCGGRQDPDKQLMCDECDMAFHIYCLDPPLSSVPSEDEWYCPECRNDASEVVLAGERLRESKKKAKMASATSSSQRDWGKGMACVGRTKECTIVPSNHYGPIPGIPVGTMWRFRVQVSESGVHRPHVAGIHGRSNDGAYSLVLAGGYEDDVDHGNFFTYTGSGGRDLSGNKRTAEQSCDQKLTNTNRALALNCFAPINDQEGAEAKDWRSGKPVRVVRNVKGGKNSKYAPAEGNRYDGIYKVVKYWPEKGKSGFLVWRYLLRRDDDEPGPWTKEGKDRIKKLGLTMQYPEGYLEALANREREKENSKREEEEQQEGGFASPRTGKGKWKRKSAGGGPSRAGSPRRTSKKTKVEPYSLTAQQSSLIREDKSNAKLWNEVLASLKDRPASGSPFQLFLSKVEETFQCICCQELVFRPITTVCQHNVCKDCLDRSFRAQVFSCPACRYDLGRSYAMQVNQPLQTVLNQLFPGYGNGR
MBD2 DNA inh: inhibitors of human MBD2 binding to methylated oligonucleotide; Q9UBB5; TR-FRET; inhibition, % at 4.4 µM; 370,000 tested, 0.31% active; AID 686964; in the data active = inhibition above about 13%
PfM18AAP inh-1: blocks P. falciparum M18 aspartyl aminopeptidase. recombinant PfM18AAP, H-Glu-NHMec fluorogenic cleavage. inhibition, % at 7.35 µM. 290,000 tested, 1.2% active. AID 1822;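 active = inhibition above the campaign mean inhibition over all tested compounds plus 3 SD, cut at about 28% in these data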
PfM18AAP inh-2: PfM18AAP inhibition, confirmation. shares compounds with PfM18AAP inh-1. recombinant PfM18AAP, H-Glu-NHMec fluorogenic cleavage. inhibition, % at 7.35 µM. 2,400 tested, 28% active. AID 2170;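 active = mean inhibition over replicate wells above the hit cutoff set for the earlier primary screen, cut at about 29% in these data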
CTSL1 confirm: Cathepsin L (human) inhibition, confirmation | purified cathepsin L1, Z-Leu-Arg-MCA fluorescence | AID 2178 | shares compounds with PfM18AAP inh-1 | inhibition, % at 5.96 µM | 2,400 tested, under 10 active;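 active = average inhibition across replicates above the hit cutoff set in the earlier primary screen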
Numbers stand for hits; – = inactive; · = no result given.

SMILES | PfG6PD inh | PRMT1 FP inh | UHRF1 binding | MBD2 DNA inh | PfM18AAP inh-1 | others
O=C(Nc1ccc(C(O)(C(F)(F)F)C(F)(F)F)cc1)c1ccc(F)cc1Cl | · | – | – | – | ·
Oc1ccc(-c2csc(-c3cccnc3)n2)cc1O | – | – | – | – | 73 | PfM18AAP inh-2=85;CTSL1 confirm=–
Cc1ccc2oc(=O)c(/C=C(\O)c3cccs3)nc2c1 | – | – | – | – | 37 | PfM18AAP inh-2=29;CTSL1 confirm=–
NC(Cc1ccc(O)cc1)C(=O)NN=Cc1ccccc1Cl (stereo not drawn) | · | – | – | – | ·
O=C(Nn1cnnc1)C(Sc1ccccc1)c1ccccc1 (stereo not drawn) | – | – | – | – | 48.2 | PfM18AAP inh-2=34.1;CTSL1 confirm=–
c1nc(NC[C@@H]2CCCO2)c2cc(-c3ccc4c(c3)OCO4)ccc2n1 | · | – | – | – | ·
NC(N)=N/N=C/c1cccc([N+](=O)[O-])c1O | – | – | – | – | 43 | PfM18AAP inh-2=–;CTSL1 confirm=–
COC(=O)[C@]12C[C@H](CC(=O)NCc3cccc4ccccc34)C(=O)N(Cc3ccc4c(c3)OCO4)C1=C[C@H](COCc1ccccc1)O[C@@H]2C | · | – | – | – | ·
CCOC(=O)C1CCCN(C(=O)c2ccc(-c3ccc([N+](=O)[O-])cc3)o2)C1 (stereo not drawn) | – | 24 | – | – | ·
CCN(CC)C(=O)c1csc(Nc2cccc3ccccc23)n1 | – | – | – | – | 32 | PfM18AAP inh-2=–;CTSL1 confirm=–
Oc1ccc(/C=N/N(c2ccccc2)c2ccccc2)cc1O | – | – | – | – | 66.8 | PfM18AAP inh-2=41.8;CTSL1 confirm=–
O=C(Cn1ccccc1=O)c1ccc(Cl)cc1 | – | – | – | – | –
Cc1[nH]n(-c2ccccc2)c(=O)c1C=Nc1ccc(S(=O)(=O)N=C(N)N)cc1 | – | – | – | – | –
CC(C)c1nnc(NC(=O)COc2ccc3c(c2)OCO3)s1 | – | – | – | – | –
Cc1ccc(NC(=O)Cc2ccc(OC(F)F)cc2)c(S(=O)(=O)N2CCOCC2)c1 | · | – | – | – | ·
O=C(NCCc1ccccc1)OCc1cn(Cc2ccc(F)c(F)c2)nn1 | · | – | – | – | ·
O=C(COC(=O)C1CCC1)Nc1cc(S(=O)(=O)N2CCCCC2)ccc1Cl | – | – | – | – | ·
CN1c2ccccc2C(C)(C)[C@]12C=Cc1cc(O)ccc1O2 | – | – | – | – | 48 | PfM18AAP inh-2=–;CTSL1 confirm=–
CC1=CC(C)(C)N(C(=O)CCl)c2ccccc21 | – | – | – | – | –
CC1CN(Cc2nc3c(c(=O)n(C)c(=O)n3C)n2Cc2ccccc2)CC(C)O1 (stereo not drawn) | – | – | – | – | 55.4 | PfM18AAP inh-2=–;CTSL1 confirm=–
CCN(CC)S(=O)(=O)c1ccc(S(=O)(=O)NCc2cccs2)cc1 | – | – | – | – | –
COC(=O)c1ccc2c(C3(c4c[nH]c5ccccc45)CCN(C(=O)OC(C)(C)C)CC3)c[nH]c2c1 | · | – | – | – | ·
O=C(Nc1ccc(Cl)cc1)Nn1cnnc1 | – | – | – | – | 68 | PfM18AAP inh-2=57;CTSL1 confirm=–
CCN1CCc2c(sc(NC(=O)Cc3ccccc3)c2C(N)=O)C1 | – | – | – | – | –
N#Cc1cc2c(nc1SCc1ccccc1)CCC2 | – | – | – | – | –
SMILES | PfG6PD inh | PRMT1 FP inh | UHRF1 binding | MBD2 DNA inh | PfM18AAP inh-1 | others
C=CCn1c(-c2ccc(OC)c(OC)c2)n[nH]c1=S | – | – | – | – | 36 | PfM18AAP inh-2=–;CTSL1 confirm=–
COCCCNC(=S)N/N=C/c1ccc(O)cc1O | – | – | – | – | 36 | PfM18AAP inh-2=–;CTSL1 confirm=–
Fc1ccc(-n2cc(-c3ccccc3)c3c(=S)nc[nH]c32)cc1 | – | – | – | – | –
COc1cccc(OC)c1OCc1cc(C2C3CCCC=C3C(C#N)=C(N)C2(C#N)C#N)c(C)cc1C (stereo not drawn) | – | – | – | – | 36 | PfM18AAP inh-2=–;CTSL1 confirm=–
CCN1CCN(C(=O)/C=C/c2ccc(C)o2)CC1 | – | – | – | – | –
COc1cc2nc(CSc3ncn[nH]3)[nH]c(=O)c2cc1OC | – | – | – | – | 63 | PfM18AAP inh-2=66;CTSL1 confirm=–
COc1ccc(C/C(C)=N/Nc2nc(C)cc(=O)[nH]2)cc1 | – | – | – | – | 31
CC(C)c1ccc(S(=O)(=O)Nc2ccc(O)c(Sc3ncn[nH]3)c2)cc1 | – | – | – | – | 58 | PfM18AAP inh-2=31;CTSL1 confirm=–
CCOC(=O)[C@]12CCCCC/C=C\1N(CCc1ccc(Cl)cc1)C(=O)[C@H]2CC(=O)N1CCC(c2ccccc2)CC1 | · | – | – | – | ·
Cc1c(C)n(C(=O)CSc2nncn2C)c2ccccc12 | – | – | – | – | –
CCOc1cc(C(=O)Nn2cnnc2)cc(OCC)c1OCC | – | – | – | – | 34.8 | PfM18AAP inh-2=–;CTSL1 confirm=–
CC(=O)Nc1ccc2c3c(cccc13)C(=O)N(c1ccccc1)C2=O | – | – | – | – | –
NC(=O)/C(=C/c1ccco1)NC(=O)c1ccc(Br)o1 | – | – | – | – | 29.1
O=C(Nc1ccc(F)cc1)OCCN1CCCC12CCC(c1ccccc1)CC2 (stereo not drawn) | · | – | – | – | ·
COC(=O)c1ccc(CSC(=N)N)o1 | – | – | – | – | –
Cc1ccc(NC(=S)NC(=O)c2sc3ccccc3c2Cl)c(C(=O)O)c1 | · | · | · | · | –
O=[N+]([O-])c1ccc(N/N=C/c2cn(Cc3ccc(F)cc3)c3ccccc23)nc1 | – | – | – | – | 40 | PfM18AAP inh-2=–;CTSL1 confirm=–
COC(=O)c1c[nH]c(=O)c2ccccc12 | – | – | – | – | –
CCN1CCN(CCC(=O)Nc2ccc(Br)cc2)CC1 | – | – | – | – | –
CCNC(=S)NNc1nc(N2CCCCC2)nc(N2CCOCC2)n1 | – | – | – | – | 44 | PfM18AAP inh-2=–;CTSL1 confirm=–
O=C(Nc1nc(=O)c2ccccc2s1)c1ccccc1 | – | 74.6 | – | – | 42.9 | PfM18AAP inh-2=–;CTSL1 confirm=–
Cc1ccc2nc(-c3cccc(Br)c3)c(CC3CCCCC3)n2c1 | · | – | 21 | – | ·
O=C(CSCc1ccc(Cl)cc1)NCCSCc1ccco1 | – | 23.5 | – | – | –
N#Cc1c(/N=C/c2ccco2)sc2c1CCCCC2 | – | – | – | – | 34.8 | PfM18AAP inh-2=–;CTSL1 confirm=–
CC(C)c1nnc(NC(=O)c2cccs2)s1 | – | 24.5 | – | – | –
SMILES | PfG6PD inh | PRMT1 FP inh | UHRF1 binding | MBD2 DNA inh | PfM18AAP inh-1 | others
CCN1CCc2c(sc(NC(=O)c3ccc(S(=O)(=O)N(CC)c4ccccc4)cc3)c2C(N)=O)C1 | – | – | – | – | 36 | PfM18AAP inh-2=–;CTSL1 confirm=–
O=C(O)c1ccccc1SC1CC(=O)N(C2CCCCC2)C1=O (stereo not drawn) | – | · | · | · | –
Cc1cccc(C)c1-n1c(C)cc(/C=N\Nc2ccc([N+](=O)[O-])cn2)c1C | – | – | – | – | 51 | PfM18AAP inh-2=–;CTSL1 confirm=–
Cc1nc2c(cc1C(=O)N/N=C/c1ccc(O)c(O)c1)c(=O)n(C)c(=O)n2C | – | – | – | – | 62 | PfM18AAP inh-2=68;CTSL1 confirm=–
COc1ccc(C(=O)N[C@H]2CC[C@@]34CCCN3C(=O)CCC[C@H]4[C@H]2C)cc1 | · | – | – | – | ·
CC(C)NC(=O)NC1CCN(CC(=O)Nc2ccc3c(c2)OCCO3)CC1 | · | – | – | – | ·
Oc1ccc(-c2n[nH]c(=S)n2Cc2ccco2)cc1 | – | – | – | – | –
